We go through five compounds from PubChem BioAssay (NCATS).

Test [1] has as its target Estrogen receptor (Homo sapiens) (UniProt P03372). The test can be described thus: qHTS assay for small molecule antagonists of estrogen receptor alpha signaling (AID 588513; active means well fitted curve in the direction sought with a large enough effect in the signal ratio, with a control signal flat, not every such curve was filed as active; the % refers to the signal ratio; further: on the % scale 0 is the no-effect control and ±100 the full control effect). In short, it runs like this: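 Fluorescence from CCF4 substrate after 2 h at room temperature gave reporter activity; cells had been exposed to compound and 0.5nM 17-beta-estradiol for 18 h at 37 C. Hill-equation fitting yielded IC50 and maximal response.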
On the technique in general: qHTS replaces the single test concentration by a dilution series.

The target is the same in test [2]. The test can be described thus: qHTS assay for small molecule agonists of estrogen receptor alpha signaling (AID 588514; calls by dose curve;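 further: 0% = vehicle only and 100% = reference agonist; nearly all actives have a fitted effect of over 70% in size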). In short, it runs like this: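 Read-out: CCF4 fluorescence from a beta-lactamase reporter in ER-alpha-UAS-bla HEK 293 cells after 18 hrs of compound exposure at 37 C. Normalized to 20 nM 17-beta-estradiol (100%) and DMSO (0%).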
Test [3] addresses Glucocorticoid receptor (Homo sapiens) (UniProt P04150). The test can be described thus: qHTS assay for small molecule agonists of glucocorticoid receptor signaling (AID 588532; active means well fitted curve in the direction sought with a large enough effect in the signal ratio, with a control signal flat; the % refers to the signal ratio;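 further: 100% = dexamethasone at 0.1 µM and 0% = DMSO only wells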). The settings on record: HeLa MMTV-bla, beta-lactamase ratio, agonist, 18 h; stronger effect = higher value; percent of dexamethasone control, DMSO zero. In short, it runs like this:
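Agonist-mode qHTS: GRE-driven beta-lactamase in HeLa cells exposed 18 h to titrated compounds (up to 92 uM), then CCF4 ratio read after 2 h at RT; Hill-fitted EC50, efficacy relative to 0.1 uM dexamethasone.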

Test [4] addresses Peroxisome proliferator-activated receptor gamma (Homo sapiens) (UniProt P37231). As to the kind of experiment: qHTS assay for small molecule agonists of peroxisome proliferator-activated receptor gamma signaling (AID 588536; active means well fitted curve in the direction sought with a large enough effect in the signal ratio, with a control signal flat, not every such curve was filed as active; the % refers to the signal ratio;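 further: 0% = DMSO basal wells and 100% = rosiglitazone at 2 µM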). In short, it runs like this: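 Beta-lactamase reporter read-out: CCF4 fluorescence (ex 405, em 460/530 nm) after 2 h at RT. HEK293 GeneBLAzer cells were treated for 16 h at 37 C. Hill fits gave EC50 and efficacy versus 2 uM rosiglitazone (100%) and DMSO (0%).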

Test [5] in a line: qHTS assay for small molecule agonists of retinoid X receptor alpha signaling (AID 588544). The settings on record: HEK293T RXRa-UAS-bla, beta-lactamase reporter, 18 h; 530 nm emission.
A short description of test [6]: qHTS assay for small molecule antagonists of retinoid X receptor alpha signaling (AID 588546; active means well fitted inhibition curve with a large enough effect in the signal ratio, with a control signal flat, not every such curve was filed as active; the % refers to the signal ratio;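 further: cells stimulated with 9-cis-retinoic acid as agonist; on the % scale 0 is the no-effect control and ±100 the full control effect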). The settings on record: HEK293T RXRa-UAS-bla, beta-lactamase ratio, antagonist mode; measured here: W530 green channel, cytotoxicity proxy. In short, it runs like this: (§1)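 Beta-lactamase reporter inhibition, read as CCF4 fluorescence ratio (ex 405, em 460/530 nm) after 2 h at RT. HEK293T UAS-bla cells, 2500/well, were stimulated with 9-cis-RA at 500 or 100 nM final alongside test compound for 18 h at 37 C.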

In test [7] the target is Retinoic acid receptor RXR-alpha (Homo sapiens) (UniProt P19793). The description is as above. The settings on record: HEK293T RXRa-UAS-bla, beta-lactamase ratio, antagonist mode. In short, it runs like this:
as §1

A short description of test [8]: qHTS assay for environmental chemicals that activate the Aryl hydrocarbon Receptor (AhR) signaling pathway (AID 651777). Further: % of control where 0% means no effect; nearly all actives have a fitted effect of over 15% in size. The settings on record: 1A2-DRE human hepatoma cells, luciferase, 24 h; activation: stronger effect = higher value. In short, it runs like this: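 1A2-DRE human hepatoma reporter line; 1,200 cells/well; cmpd or DMSO 24 h, 37 C/5% CO2; One-Glo 30 min RT; luciferase lum.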

Test [9] addresses Peroxisome proliferator-activated receptor alpha (Homo sapiens) (UniProt Q07869). As to the kind of experiment: qHTS assay for small molecule agonists of the peroxisome proliferator-activated receptor alpha (PPARalpha) signaling pathway (AID 651778). Further: % of control where 0% means no effect. The settings on record: PathHunter PPARalpha complementation, chemiluminescence, 6 h; max response: stronger effect = higher value. In short, it runs like this:
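Chemiluminescence from complemented enzyme reported PPARalpha activation in cells after 6 hr of compound treatment at 37 C. The detection reagent was incubated for 60 min at room temperature, and compounds were scored as agonists.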

Test [10] is described as follows: qHTS assay for small molecule agonists of the antioxidant response element (ARE) signaling pathway measured by Nrf2-dependant transcriptional activity (AID 720636; active means well fitted curve in the direction sought with a large enough effect in the repeat runs; an effect the other way counts as inactive or inconclusive;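 further: HepG2 cells with an ARE-driven luciferase reporter; % of control where 0% means no effect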). In short, it runs like this:
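Cells: ARE-luc HepG2 with Nrf2-responsive luciferase. Medium contained 1% dialyzed FBS. Compound exposure lasted 16 hr at 37 C and 5% CO2, followed by ONE-Glo luciferase detection.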

Test [11] can be described thus: qHTS assay for small molecule agonists of the antioxidant response element (ARE) signaling pathway measured by Nrf2-dependant transcriptional activity - cell viability counter screen (AID 720653; active means well fitted curve in the direction sought with a large enough effect in the repeat runs; an effect the other way counts as inactive or inconclusive; further: potency means the concentration at half of the fitted maximal effect; on max response: on the % scale 0 is the no-effect control and ±100 the full control effect). The settings on record: ARE-bla HepG2 viability, CellTiter-Glo ATP luminescence, 16 h; max response: stronger effect = lower value. In short, it runs like this: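 Cytotoxicity counter screen: intracellular ATP quantified by CellTiter-Glo luminescence in the same ARE-bla HepG2 plates, after 16 h compound exposure and a 2 h beta-lactamase substrate step.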

Test [12] is described as follows: qHTS assay for cell viability of HEK293 cells (AID 743288). Further: nearly all actives have a fitted effect of over 50% in size. Further: potency means the concentration at half of the fitted maximal effect. The settings on record: ATP luminescence (CellTiter-Glo), 18 h; max response: stronger effect = lower value. In outline:
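Viable-cell counts were inferred from luciferase-based ATP content in HEK293 cells seeded at 2,000/well, pre-incubated ≥5 h, then dosed with DMSO-solubilised compounds for 18 h at 37 C.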

A short description of test [13]: qHTS assay for cell viability of the p53RE-bla HCT-116 cell line (AID 743292). Further: nearly all actives have a fitted effect of over 55% in size. Further: potency means the concentration at half of the fitted maximal effect. In short, it runs like this: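 HCT-116 p53RE-bla cells seeded 4,000/well; 5 h at 37 C; compound (DMSO) added; 16 h at 37 C; CellTiter-Glo added, 30 min RT; luminescence read.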
For test [14], the target named is Nuclear receptor subfamily 1 group I member 2 (Rattus norvegicus) (UniProt Q9R1A7). As to the kind of experiment: qHTS assay for small molecule activators of the rat pregnane X receptor (rPXR) signaling pathway (AID 651751; call rule not given here; further: 0% is about no effect). The settings on record: rPXR reporter cells, luciferase (One-Glo), 24 h.
Chain of Nuclear receptor subfamily 1 group I member 2 (Rattus norvegicus) (Q9R1A7 whole entry, looked up): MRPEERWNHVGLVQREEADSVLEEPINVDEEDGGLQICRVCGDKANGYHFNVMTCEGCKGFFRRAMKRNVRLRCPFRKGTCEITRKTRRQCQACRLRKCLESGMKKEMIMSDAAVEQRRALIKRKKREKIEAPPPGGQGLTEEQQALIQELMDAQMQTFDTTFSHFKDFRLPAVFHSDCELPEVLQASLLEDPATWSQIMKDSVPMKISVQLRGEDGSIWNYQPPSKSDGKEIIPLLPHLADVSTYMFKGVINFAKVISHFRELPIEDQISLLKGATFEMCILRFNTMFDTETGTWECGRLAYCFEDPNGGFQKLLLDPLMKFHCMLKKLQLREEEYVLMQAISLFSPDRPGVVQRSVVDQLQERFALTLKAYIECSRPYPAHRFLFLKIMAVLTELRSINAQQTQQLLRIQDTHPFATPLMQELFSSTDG
Test [15] in a line: qHTS assay for small molecule activators of the human pregnane X receptor (PXR) signaling pathway (AID 720659; call rule not given here; further: 0% is about no effect).
The nature of test [16]: qHTS assay for small molecule antagonists of peroxisome proliferator-activated receptor delta signaling (AID 588535; active means well fitted inhibition curve with a large enough effect in the signal ratio, with a control signal flat, not every such curve was filed as active; the % refers to the signal ratio;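 on max response: cells co-treated with a PPAR-delta agonist as stimulator during compound exposure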). The settings on record: HEK293T PPARd-UAS-bla, beta-lactamase FRET ratio, 18 h; 460 nm channel. In outline: (§2)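 Antagonist-mode qHTS using GeneBLAzer PPAR-delta-UAS-bla HEK293T cells; compound exposure 18 hrs at 37 C over a titration. Ratiometric CCF4 fluorescence at 460/530 nm; concentration-response points fitted to the Hill equation.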

In test [17] the target is Peroxisome proliferator-activated receptor delta (Homo sapiens) (UniProt Q03181). Described as above. In short, it runs like this: as §2
Chain of Peroxisome proliferator-activated receptor delta (Homo sapiens) (Q03181 whole entry, looked up): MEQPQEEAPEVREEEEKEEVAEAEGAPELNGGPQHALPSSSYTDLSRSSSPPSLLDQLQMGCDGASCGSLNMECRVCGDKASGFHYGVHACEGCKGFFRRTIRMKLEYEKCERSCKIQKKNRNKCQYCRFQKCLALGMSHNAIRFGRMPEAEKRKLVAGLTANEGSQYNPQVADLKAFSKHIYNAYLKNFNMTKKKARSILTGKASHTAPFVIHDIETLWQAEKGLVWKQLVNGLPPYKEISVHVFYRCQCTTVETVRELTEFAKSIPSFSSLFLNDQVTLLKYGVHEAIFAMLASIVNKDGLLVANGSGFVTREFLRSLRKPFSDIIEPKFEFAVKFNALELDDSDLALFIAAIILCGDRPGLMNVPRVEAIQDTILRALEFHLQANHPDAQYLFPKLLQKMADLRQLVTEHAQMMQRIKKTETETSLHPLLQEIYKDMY
For test [18], the target named is Thyroid hormone receptor beta (Homo sapiens) (UniProt P10828). The test can be described thus: qHTS assay for small molecule agonists of thyroid hormone receptor beta signaling (AID 588545; calls by dose curve;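 further: 0% = DMSO only and 100% = 10 nM T3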). In outline:
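Beta-lactamase reporter activity under TR response element control is measured in HEK 293 cells after 18 hrs compound exposure. Signal is ratiometric CCF4 fluorescence, 460/530 nm.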

A short description of test [19]: qHTS assay for small molecule activators of the p53 signaling pathway (AID 651743; active means well fitted activation curve with a large enough effect in the signal ratio, not every such curve was filed as active; the % refers to the signal ratio; further: series mostly up to about 92 µM; % of control where 0% means no effect). The settings on record: HCT-116 p53RE-bla, beta-lactamase FRET ratio, 16 h; activation: stronger effect = higher value. In outline:
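A beta-lactamase reporter under p53 response element control, stably carried by HCT-116 cells, reported pathway activation. Test compounds were applied for 16 hours at 37 C, and fluorescence was measured 2 hours after adding the B/G FRET substrate.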

Test [20] addresses Thyroid hormone receptor beta (Homo sapiens) (UniProt P10828). As to the kind of experiment: qHTS assay for small molecule antagonists of thyroid hormone receptor beta signaling (AID 588547; active means well fitted inhibition curve with a large enough effect in the signal ratio, with a control signal flat, not every such curve was filed as active; the % refers to the signal ratio;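 further: cells stimulated with 0.4 nM T3 agonist during compound exposure; series mostly up to about 77 µM; on the % scale 0 is the no-effect control and ±100 the full control effect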). The settings on record: TR-UAS-bla HEK293, beta-lactamase ratio, antagonist mode, 18 h. In outline:
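Inhibition of T3-driven (0.4nM final) beta-lactamase reporter activity was measured over 0.59 nM to 92 uM compound after 18 h at 37 C. The cells were GripTite HEK293 TR-UAS-bla in charcoal/dextran-stripped serum, with CCF4 ratio read-out and IC50 from Hill fits.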

SMILES strings stand for the structures. Results filed as inconclusive are left out. Calls of active or inactive are those of the source. Unless noted, the call rests on the fitted dose curve; in most records, active means well fitted curve in the direction sought with a large enough effect; inconclusive means small, poorly fitted or top-dose-only effect, or another doubt; inactive means no such curve, though single readings can be large; an effect the other way counts as inactive or inconclusive.

Chain of Peroxisome proliferator-activated receptor alpha (Homo sapiens) (Q07869 whole entry, looked up): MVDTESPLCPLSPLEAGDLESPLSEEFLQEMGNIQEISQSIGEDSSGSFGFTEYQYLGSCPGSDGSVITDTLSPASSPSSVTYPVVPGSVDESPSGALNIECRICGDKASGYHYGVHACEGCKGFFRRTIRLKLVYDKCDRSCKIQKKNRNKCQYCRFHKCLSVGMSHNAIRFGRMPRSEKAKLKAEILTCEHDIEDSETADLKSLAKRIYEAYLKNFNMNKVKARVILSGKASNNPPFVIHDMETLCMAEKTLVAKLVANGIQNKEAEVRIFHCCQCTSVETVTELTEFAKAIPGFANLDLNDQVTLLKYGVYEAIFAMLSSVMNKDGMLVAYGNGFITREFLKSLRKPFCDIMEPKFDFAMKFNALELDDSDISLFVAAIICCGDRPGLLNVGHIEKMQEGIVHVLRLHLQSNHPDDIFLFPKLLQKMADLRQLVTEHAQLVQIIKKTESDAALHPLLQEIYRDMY
Chain of Peroxisome proliferator-activated receptor gamma (Homo sapiens) (P37231 whole entry, looked up): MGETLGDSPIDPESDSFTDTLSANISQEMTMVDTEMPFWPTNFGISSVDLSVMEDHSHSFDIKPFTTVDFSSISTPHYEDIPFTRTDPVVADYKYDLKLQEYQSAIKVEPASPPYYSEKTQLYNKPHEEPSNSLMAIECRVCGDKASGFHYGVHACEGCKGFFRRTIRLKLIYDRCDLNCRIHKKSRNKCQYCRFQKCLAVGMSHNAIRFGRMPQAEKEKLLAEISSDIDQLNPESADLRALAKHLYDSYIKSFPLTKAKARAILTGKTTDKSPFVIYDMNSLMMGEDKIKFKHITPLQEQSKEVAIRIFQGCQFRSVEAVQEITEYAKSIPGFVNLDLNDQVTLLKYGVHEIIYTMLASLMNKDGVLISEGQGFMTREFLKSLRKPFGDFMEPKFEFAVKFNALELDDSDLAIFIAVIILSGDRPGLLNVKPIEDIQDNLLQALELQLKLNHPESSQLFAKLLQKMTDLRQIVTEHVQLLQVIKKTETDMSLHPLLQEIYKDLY
Chain of Thyroid hormone receptor beta (Homo sapiens) (P10828 whole entry, looked up): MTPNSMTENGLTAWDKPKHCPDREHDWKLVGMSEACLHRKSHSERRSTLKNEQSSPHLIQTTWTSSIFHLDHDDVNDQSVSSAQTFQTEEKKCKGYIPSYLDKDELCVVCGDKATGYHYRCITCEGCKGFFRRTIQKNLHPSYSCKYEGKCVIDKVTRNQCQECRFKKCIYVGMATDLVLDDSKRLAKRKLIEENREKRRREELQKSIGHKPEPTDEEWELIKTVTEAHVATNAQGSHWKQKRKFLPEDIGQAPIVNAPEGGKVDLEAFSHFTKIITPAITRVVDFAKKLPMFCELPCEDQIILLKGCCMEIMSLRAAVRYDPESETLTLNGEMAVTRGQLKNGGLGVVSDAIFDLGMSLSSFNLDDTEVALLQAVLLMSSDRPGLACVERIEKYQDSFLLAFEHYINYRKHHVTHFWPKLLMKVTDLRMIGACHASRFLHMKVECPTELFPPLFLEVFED
Chain of Retinoic acid receptor RXR-alpha (Homo sapiens) (P19793 whole entry, looked up): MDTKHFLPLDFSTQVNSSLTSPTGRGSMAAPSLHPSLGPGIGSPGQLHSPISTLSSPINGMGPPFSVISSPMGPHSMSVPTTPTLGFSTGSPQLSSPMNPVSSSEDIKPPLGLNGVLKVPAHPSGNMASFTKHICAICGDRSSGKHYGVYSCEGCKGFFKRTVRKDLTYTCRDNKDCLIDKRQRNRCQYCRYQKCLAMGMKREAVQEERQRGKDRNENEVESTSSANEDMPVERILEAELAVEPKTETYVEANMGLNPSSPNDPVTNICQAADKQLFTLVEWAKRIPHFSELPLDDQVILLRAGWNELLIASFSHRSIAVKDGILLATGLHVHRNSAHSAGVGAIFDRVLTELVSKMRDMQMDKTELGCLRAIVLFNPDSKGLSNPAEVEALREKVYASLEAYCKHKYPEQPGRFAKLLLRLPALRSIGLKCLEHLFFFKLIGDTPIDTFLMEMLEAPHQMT
Chain of Estrogen receptor (Homo sapiens) (P03372 whole entry, looked up): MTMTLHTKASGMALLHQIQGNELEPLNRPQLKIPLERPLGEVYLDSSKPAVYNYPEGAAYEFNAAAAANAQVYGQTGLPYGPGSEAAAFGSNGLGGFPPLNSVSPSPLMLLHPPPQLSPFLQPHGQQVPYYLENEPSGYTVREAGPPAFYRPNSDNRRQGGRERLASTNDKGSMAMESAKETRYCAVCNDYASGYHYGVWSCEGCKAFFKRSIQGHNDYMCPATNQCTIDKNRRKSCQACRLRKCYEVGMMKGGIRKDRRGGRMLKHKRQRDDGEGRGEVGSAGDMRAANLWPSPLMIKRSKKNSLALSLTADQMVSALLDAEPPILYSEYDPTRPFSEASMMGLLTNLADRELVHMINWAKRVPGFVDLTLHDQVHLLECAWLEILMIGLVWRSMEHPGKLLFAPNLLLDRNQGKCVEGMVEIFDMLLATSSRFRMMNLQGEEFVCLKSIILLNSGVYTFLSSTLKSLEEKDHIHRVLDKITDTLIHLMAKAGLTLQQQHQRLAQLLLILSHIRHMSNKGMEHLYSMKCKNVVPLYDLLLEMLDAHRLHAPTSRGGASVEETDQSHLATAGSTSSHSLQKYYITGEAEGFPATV
Chain of Glucocorticoid receptor (Homo sapiens) (P04150 whole entry, looked up): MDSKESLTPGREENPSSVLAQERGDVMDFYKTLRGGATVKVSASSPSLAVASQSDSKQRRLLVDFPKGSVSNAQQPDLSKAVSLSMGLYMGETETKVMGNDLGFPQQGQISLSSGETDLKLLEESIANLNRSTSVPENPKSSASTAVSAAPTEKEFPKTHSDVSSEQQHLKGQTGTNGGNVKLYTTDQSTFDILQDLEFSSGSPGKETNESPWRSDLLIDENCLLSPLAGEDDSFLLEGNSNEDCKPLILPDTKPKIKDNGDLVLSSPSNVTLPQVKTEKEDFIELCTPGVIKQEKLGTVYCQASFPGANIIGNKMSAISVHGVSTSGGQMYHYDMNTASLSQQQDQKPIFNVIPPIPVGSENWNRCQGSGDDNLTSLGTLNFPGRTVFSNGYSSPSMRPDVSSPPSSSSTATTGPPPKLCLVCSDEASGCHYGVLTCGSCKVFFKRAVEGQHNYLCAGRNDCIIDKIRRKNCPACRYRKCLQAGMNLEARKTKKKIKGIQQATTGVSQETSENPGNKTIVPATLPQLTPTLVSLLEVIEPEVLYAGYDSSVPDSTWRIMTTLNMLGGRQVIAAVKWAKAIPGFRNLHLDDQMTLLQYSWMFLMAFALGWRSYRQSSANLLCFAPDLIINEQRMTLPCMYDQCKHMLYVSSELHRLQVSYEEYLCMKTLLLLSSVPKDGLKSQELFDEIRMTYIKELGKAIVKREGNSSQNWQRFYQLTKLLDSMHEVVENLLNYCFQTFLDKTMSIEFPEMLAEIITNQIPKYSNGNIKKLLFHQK

For `CC(C)OC(=O)c1ccccc1C(=O)OC(C)C`, the Potency entry in test [1], in test [2], in test [10] and in test [13] was “inactive” in each case. Also, the results for the activation in [3] and in test [8] were -6.71% (inactive) and 1.05% (inactive), respectively. Further, the outcome in [4] and in test [15] was inactive. Also, the max response in [5] was -10.4%; in [6] it was -19.4%; in test [7], -1.37% (inactive); in test [9], -0.635% (inactive); in test [11], 0.0901% (inactive); in test [12], -5.59% (inactive). Also, in test [14], the max response is 2.54% (inactive).

Consider `CCCCCCCCCCCCCO`, for which the Potency result in [1], in test [2], in test [17], in test [18] and in test [13] was “inactive” each time. The activation in test [3] was 0.908% (inactive); in test [19], -3% (inactive); in test [8] it was 0.322% (inactive). The max response was 18.2% in test [16]; -5.38% in [5]; -5.73% in test [6]; 3.57% (inactive) in [7]; 1.19% (inactive) in test [9]; -9.94% (inactive) in [11]. For the same compound, the max response in test [12] is -5.94% (inactive); in test [14], 1.91% (inactive). Moreover, the outcome in test [4] and in test [15] was inactive.

As for `N[C@@H]1[C@@H](O)[C@H](O)[C@@H](CO)O[C@H]1O`, the Potency result in test [1], in test [2], in [17], in test [18], in test [10] and in [13] was “inactive” in each case. Moreover, the max response in [16] was 8.04%; in test [5], -2.29%; in [6] it was -16.6%; in test [7], 6.05% (inactive); in test [9], -1.62% (inactive); in test [11] it was -11.9% (inactive). For the same compound, the max response in test [12] is -8.29% (inactive); in [14], -3.38% (inactive). Also, the compound was classed as inactive in test [4] and in test [15]. Also, the activation in [19] is -3.01% (inactive); in test [8], 2.2% (inactive).

`CC1(C)CC(N)CC(C)(CN)C1` (stereo unspecified): the Potency result in test [1], in [2], in [17], in test [18], in [10] and in test [13] was “inactive” in each case. Moreover, the activation in test [3] was 10.3% (inactive); in [19], -1.29% (inactive). In addition, the max response in test [16] was -18%; in test [5], -8.73%; in test [6], -12.5%; in test [7] it was 4.46% (inactive); in test [9], -3.48% (inactive); in test [11], -2.66% (inactive). For the same compound, the figures for the max response in [12] and in test [14] were -2.22% (inactive) and -2.15% (inactive), respectively. Also, the result in test [4] and in [15] was inactive.

As for `Nc1c(N=Nc2ccc(S(=O)(=O)CCOS(=O)(=O)O)cc2)c(S(=O)(=O)O)cc2cc(S(=O)(=O)O)c(N=Nc3ccc(S(=O)(=O)CCOS(=O)(=O)O)cc3)c(O)c12`, the Potency entry in test [1], in [2], in [17], in [18] and in [10] was “inactive” throughout. Also, the max response was -15.1% in test [16]; -7.65% in test [5]; -13.3% in test [6]; -8.75% (inactive) in test [9]; -11.2% (inactive) in test [14]. In test [20], the activity change % (negative = inhibition) was -6.2% (inactive). Also, the activation in test [19] was -4.94% (inactive); in test [8], -7.65% (inactive). Moreover, the Potency in test [11] is 35.5 µM (active); in test [12], 35.5 µM (active); in [13], 25.1 µM (active). Besides, in test [15], the result was inactive.
